Results published in PubChem BioAssay (Tox21).
“And” between values parts separate entries of the source, which are not always exact repeats. Equal entries are not always repeated. Records with an inconclusive call do not appear. Entries that show only a call come without a potency. More than one record can exist for a structure, and the calls need not agree. The source made the active and inactive calls. Unless noted, calls come from the whole dose curve; as a rule, active = well fitted curve in the direction sought with a large enough effect in the repeat runs; inconclusive = weak or mixed curves; inactive = no such curve, though single readings can be large; an effect the other way counts as inactive or inconclusive.

How the values were obtained:
[1] = qHTS assay to identify small molecule antagonists of the peroxisome proliferator-activated receptor delta (PPARd) signaling pathway - cell viability counter screen (AID 743213); note: nearly all actives have a fitted effect of over 50% in size; note: potency is the fitted concentration of half-maximal effect
Outline: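 Viability counter-screen, qHTS format: PPARd-bla HEK293H, L165041 300 nM final, 17 h compound exposure at 37 C, CellTiter-Glo luminescence after 30 min RT.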

[2] = qHTS assay to identify small molecule agonists of the farnesoid-X-receptor (FXR) signaling pathway - cell viability counter screen (AID 743218); note: nearly all actives have a fitted effect of over 45% in size; note: potency is the fitted concentration of half-maximal effect
Outline: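 Cytotoxicity counter-screen run in parallel, same wells: FXR-UAS-bla HEK 293T cells dosed 16 h at 37 C, viability read by CellTiter-Glo luminescence after 30 min at room temperature.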

[3] = qHTS assay to identify small molecule agonists of the vitamin D receptor (VDR) signaling pathway - cell viability counter screen (AID 743224); note: nearly all actives have a fitted effect of over 50% in size; note: potency is the fitted concentration of half-maximal effect
Outline: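 Viability is measured in the same wells as the VDR-bla reporter assay: after 16 h compound treatment and 2 h substrate loading, CellTiter-Glo is added and luminescence read 30 min later.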

[4] = biological target: Peroxisome proliferator-activated receptor delta (Homo sapiens) (UniProt Q03181); assay: qHTS assay to identify small molecule antagonists of the peroxisome proliferator-activated receptor delta (PPARd) signaling pathway (AID 743215; active = well fitted inhibition curve with a large enough effect in the signal ratio in the repeat runs, not every such curve was filed as active; the % refers to the signal ratio;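 note: cells stimulated with agonist L165041 at 300 nM final during compound exposure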; note: potency is the fitted concentration of half-maximal effect)
Outline: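 Inhibition of L165041-driven (300 nM final) PPARd signaling is scored in HEK293H UAS-bla cells. Exposure lasts 17 h at 37 C; beta-lactamase activity is then read by FRET substrate fluorescence after 2 h at room temperature.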

[5] = qHTS assay to identify small molecule antagonists of the farnesoid-X-receptor (FXR) signaling pathway - cell viability counter screen (AID 743221; active = well fitted cell-killing curve with a large enough effect in the repeat runs, not every such curve was filed as active; note: nearly all actives have a fitted effect of over 50% in size; note: potency is the fitted concentration of half-maximal effect)
Outline: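 GeneBLAzer FXR-UAS-bla HEK 293T cells, compound plus chenodeoxycholic acid (50 uM final), 16 h at 37 C. CellTiter-Glo added to the same wells after the beta-lactamase read; luminescence read after 30 min at room temperature as viability.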

[6] = biological target: Vitamin D3 receptor (Homo sapiens) (UniProt P11473); assay: qHTS assay to identify small molecule agonists of the vitamin D receptor (VDR) signaling pathway (AID 743222; calls by dose curve)
Outline: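 Quantitative HTS agonist-mode screen: compounds in DMSO were pin-transferred onto VDR-bla cells and incubated 16 h at 37C, 5% CO2. Reporter activity was detected with LiveBLAzer B/G FRET substrate after 2 h at room temperature.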

[7] = biological target: Vitamin D3 receptor (Homo sapiens) (UniProt P11473); assay: qHTS assay to identify small molecule antagonists of the vitamin D receptor (VDR) signaling pathway (AID 743223; active = well fitted inhibition curve with a large enough effect in the signal ratio in the repeat runs, not every such curve was filed as active; the % refers to the signal ratio; note: potency is the fitted concentration of half-maximal effect)
Outline: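 VDR-bla cells were treated with compound plus 3 nM final 1alpha,25-dihydroxyvitamin D3 for 16 h at 37C. Beta-lactamase reporter read by B/G FRET substrate fluorescence after 2 h at room temperature. qHTS format.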

[8] = biological target: Bile acid receptor (Homo sapiens) (UniProt Q96RI1); assay: qHTS assay to identify small molecule antagonists of the farnesoid-X-receptor (FXR) signaling pathway (AID 743217; active = well fitted inhibition curve with a large enough effect in the signal ratio in the repeat runs, not every such curve was filed as active; the % refers to the signal ratio; note: potency is the fitted concentration of half-maximal effect)
Outline: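 Antagonist mode against 50 uM (final) chenodeoxycholic acid stimulation in FXR-bla HEK 293T cells, 16 h at 37 °C. Inhibition detected as reduced beta-lactamase activity via LiveBLAzer B/G FRET fluorescence after 2 h at room temperature.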

[9] = biological target: Bile acid receptor (Homo sapiens) (UniProt Q96RI1); assay: qHTS assay to identify small molecule agonists of the farnesoid-X-receptor (FXR) signaling pathway (AID 743220; active = well fitted activation curve with a large enough effect in the signal ratio in the repeat runs, not every such curve was filed as active; the % refers to the signal ratio)
Outline: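 Beta-lactamase reporter under UAS control in GeneBLAzer FXR HEK 293T cells (5000/well) measured with LiveBLAzer FRET substrate after 2 h at room temperature. Compound exposure lasted 16 h at 37C.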

Peroxisome proliferator-activated receptor delta (Homo sapiens), sequence (Q03181 whole entry, looked up): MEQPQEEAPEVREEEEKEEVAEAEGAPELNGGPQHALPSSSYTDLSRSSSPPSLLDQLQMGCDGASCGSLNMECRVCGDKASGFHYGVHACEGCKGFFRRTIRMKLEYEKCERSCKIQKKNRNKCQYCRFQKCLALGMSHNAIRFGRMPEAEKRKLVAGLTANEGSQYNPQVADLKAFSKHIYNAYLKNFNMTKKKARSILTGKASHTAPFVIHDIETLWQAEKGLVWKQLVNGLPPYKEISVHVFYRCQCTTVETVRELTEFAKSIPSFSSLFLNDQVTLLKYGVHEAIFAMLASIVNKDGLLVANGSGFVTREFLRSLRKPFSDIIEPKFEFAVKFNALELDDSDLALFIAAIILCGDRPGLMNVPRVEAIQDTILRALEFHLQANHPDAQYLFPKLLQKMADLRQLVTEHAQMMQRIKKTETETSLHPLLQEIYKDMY
Vitamin D3 receptor (Homo sapiens), sequence (P11473 whole entry, looked up): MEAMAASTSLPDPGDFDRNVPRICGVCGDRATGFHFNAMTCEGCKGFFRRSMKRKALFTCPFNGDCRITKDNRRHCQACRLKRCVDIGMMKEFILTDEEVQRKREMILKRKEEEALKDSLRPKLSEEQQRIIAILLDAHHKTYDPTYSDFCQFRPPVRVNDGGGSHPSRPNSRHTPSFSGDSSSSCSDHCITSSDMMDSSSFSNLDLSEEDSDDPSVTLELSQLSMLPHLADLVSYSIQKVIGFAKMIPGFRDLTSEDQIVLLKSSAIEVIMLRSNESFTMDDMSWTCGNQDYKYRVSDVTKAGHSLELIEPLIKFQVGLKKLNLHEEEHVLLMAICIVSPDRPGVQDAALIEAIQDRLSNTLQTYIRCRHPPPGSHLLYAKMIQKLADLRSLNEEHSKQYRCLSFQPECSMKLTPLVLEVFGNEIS
Bile acid receptor (Homo sapiens), sequence (Q96RI1 whole entry, looked up): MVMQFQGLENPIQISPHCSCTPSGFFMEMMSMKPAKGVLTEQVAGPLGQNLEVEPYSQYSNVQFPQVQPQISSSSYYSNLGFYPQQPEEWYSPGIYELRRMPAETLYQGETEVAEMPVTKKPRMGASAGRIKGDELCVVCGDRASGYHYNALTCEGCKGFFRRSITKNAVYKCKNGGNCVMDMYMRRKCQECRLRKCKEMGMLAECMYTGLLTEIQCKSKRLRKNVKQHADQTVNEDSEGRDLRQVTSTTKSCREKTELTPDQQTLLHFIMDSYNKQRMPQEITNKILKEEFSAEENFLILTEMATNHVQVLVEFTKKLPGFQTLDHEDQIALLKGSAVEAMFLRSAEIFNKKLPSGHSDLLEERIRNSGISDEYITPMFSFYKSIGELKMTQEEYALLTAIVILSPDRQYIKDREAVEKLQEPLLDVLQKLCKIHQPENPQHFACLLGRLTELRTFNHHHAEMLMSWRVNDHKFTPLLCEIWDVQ

## Clc1ccc(COC(Cn2ccnc2)c2ccc(Cl)cc2Cl)cc1 (centres undefined)
[1]
  Potency: 40.7 µM (active) and 24.4 µM (active)
[2]
  Potency: 32.3 µM (active) and 19.4 µM (active) and 26.6 µM (active)
[3]
  Potency: 20.4 µM (active) and 13.7 µM (active) and 26.6 µM (active)

## O=C(CCl)C(Cl)Cl
[4]
  Potency: 49.4 µM (active)
[5]
  Potency: 49.4 µM (active)

## CC(C)CC(C)Nc1ccc(Nc2ccccc2)cc1 (centres undefined)
[1]
  Potency: 38.3 µM (active)
[3]
  Potency: 38.3 µM (active)

## C[C@@H]1CC[C@@]2(OC1)O[C@H]1[C@@H](O)[C@H]3[C@@H]4CC[C@H]5C[C@@H](O[C@@H]6O[C@H](CO)[C@H](O[C@@H]7O[C@H](CO)[C@@H](O)[C@H](O[C@@H]8OC[C@@H](O)[C@H](O)[C@H]8O)[C@H]7O[C@@H]7O[C@H](CO)[C@@H](O)[C@H](O[C@@H]8O[C@H](CO)[C@@H](O)[C@H](O)[C@H]8O)[C@H]7O)[C@H](O)[C@H]6O)[C@H](O)C[C@]5(C)[C@H]4CC[C@]3(C)[C@H]1[C@@H]2C
[1]
  Potency: 4.63 µM (active)
[2]
  Potency: 26.1 µM (active)
[6]
  Potency: inactive
[7]
  Potency: 32.8 µM (active)
[3]
  Potency: 8.24 µM (active)

## CCCCCCCCCCCCBr
[1]
  Potency: inactive
[2]
  Potency: 13.8 µM (active)
[6]
  Potency: inactive
[7]
  Potency: inactive
[3]
  Potency: inactive

## Cc1cc(C(F)(C(F)(F)F)C(F)(F)F)ccc1NC(=O)c1cccc(I)c1C(=O)NC(C)(C)CS(C)(=O)=O
[4]
  Potency: inactive
[8]
  Potency: inactive
[2]
  Potency: inactive
[5]
  Potency: inactive
[3]
  Potency: inactive

## CN(C)C1CSSSC1
[1]
  Potency: inactive
[5]
  Potency: inactive
[6]
  Potency: inactive
[3]
  Potency: inactive

## N#CC(Cl)Cl
[1]
  Potency: inactive
[2]
  Potency: inactive
[7]
  Potency: inactive
[3]
  Potency: inactive

## c1ccc2c(c1)[nH]c1cnccc12
[1]
  Potency: inactive
[2]
  Potency: inactive
[5]
  Potency: inactive
[3]
  Potency: inactive

## CC(c1ccc(O)cc1)c1ccc(O)cc1
[1]
  Potency: inactive
[5]
  Potency: inactive
[3]
  Potency: inactive

## BrC(Br)C(Br)(Br)Br
[1]
  Potency: 39.1 µM (active)
[9]
  outcome: inactive
[5]
  Potency: inactive

## C[C@]12CC[C@H]3[C@@H](CCC4=CC(=O)CC[C@@]43C)[C@@H]1CC[C@@H]2O
[1]
  Potency: inactive
[5]
  Potency: inactive
[3]
  Potency: inactive

## c1ccc2c(c1)OCC(C1=NCCN1)O2 (centres undefined)
[4]
  Potency: 23.7 µM (active)
[6]
  Potency: inactive
[7]
  Potency: 16.9 µM (active)
[3]
  Potency: inactive

## CCCCCCCCCCCCCCC(Br)C(=O)O (centres undefined)
[4]
  Potency: inactive
[8]
  Potency: inactive
[2]
  Potency: 21.9 µM (active)
[7]
  Potency: inactive

## O=c1c(C2CC(c3ccc(-c4ccc(Br)cc4)cc3)Cc3ccccc32)c(O)sc2ccccc12 (centres undefined)
[1]
  Potency: inactive
[7]
  Potency: inactive

## CCCCCCCCCCCCCCCC[n+]1ccccc1
[1]
  Potency: 25.7 µM (active) and 21.9 µM (active) and 24.2 µM (active)
[3]
  Potency: 25.7 µM (active) [middle of 4 runs]

## c1ccc2cc3c(cc2c1)-c1cccc2cccc-3c12
[1]
  Potency: inactive
[2]
  Potency: inactive
[3]
  Potency: inactive

## C[C@@H]1O[C@@H](O[C@H]2C[C@@H](O)[C@]3(CO)[C@H]4[C@H](O)C[C@]5(C)[C@@H](C6=CC(=O)OC6)CC[C@]5(O)[C@@H]4CC[C@]3(O)C2)[C@H](O)[C@H](O)[C@H]1O
[1]
  Potency: 16.5 nM (active) and 133 nM (active)
[3]
  Potency: 16.5 nM (active) and 75 nM (active)

## O=C(O)COc1nc(Cl)c(Cl)cc1Cl
[9]
  outcome: inactive
[5]
  Potency: inactive

## CC(=O)C(Cl)(Cl)Cl
[8]
  Potency: inactive
[2]
  Potency: inactive
[5]
  Potency: inactive

## c1ccc(OCC2CO2)cc1 (centres undefined)
[2]
  Potency: inactive
[7]
  Potency: inactive

## O=c1oc2ccccc2c(O)c1Cc1c(O)c2ccccc2oc1=O
[9]
  outcome: inactive
[7]
  Potency: inactive
[3]
  Potency: inactive

## CCC(C)c1cc([N+](=O)[O-])cc([N+](=O)[O-])c1OC(=O)C=C(C)C (centres undefined)
[9]
  outcome: inactive
[5]
  Potency: inactive

## Oc1c(Br)c(Br)c(Br)c(Br)c1Br
[9]
  outcome: inactive

## Nc1ccc(Sc2ccc(N)cc2)cc1
[9]
  outcome: inactive
[3]
  Potency: inactive

## CS(=O)(=O)c1ccc(C(=O)C2C(=O)CCCC2=O)c([N+](=O)[O-])c1
[9]
  outcome: inactive

## COC12CC[C@@]3(C[C@@H]1C(C)(O)C(C)(C)C)[C@H]1Cc4ccc(O)c5c4[C@@]3(CCN1CC1CC1)[C@H]2O5 (some centres undefined)
[9]
  outcome: inactive

## CC(C)C1CCC(Cc2ccc(Cl)cc2)C1(O)Cn1cncn1 (centres undefined)
[9]
  outcome: inactive

## CC(C)CC(C)(c1ccc(O)cc1)c1ccc(O)cc1
[9]
  outcome: inactive
[5]
  Potency: 55.1 µM (active) and inactive
[7]
  Potency: 54.9 µM (active)
[3]
  Potency: 49 µM (active)

## COc1ccc(N)cc1N
[2]
  Potency: inactive
[6]
  Potency: inactive
[7]
  Potency: inactive

## O=[N+]([O-])c1c2ccccc2cc2ccccc12
[2]
  Potency: inactive

## CC(C)Oc1cccc(NC(=O)c2ccccc2C(F)(F)F)c1
[5]
  Potency: inactive
[3]
  Potency: inactive

## S=C=Nc1cccc2ccccc12
[9]
  outcome: inactive
[7]
  Potency: inactive
[3]
  Potency: 54.4 µM (active)

## O=c1ssc(Cl)c1Cl
[8]
  Potency: inactive
[9]
  outcome: inactive
[5]
  Potency: inactive
[3]
  Potency: 43.6 µM (active)

## CC(C)(C)c1ccc(CSc2cnn(C(C)(C)C)c(=O)c2Cl)cc1
[5]
  Potency: inactive

## CCOP(=O)(NC(C)C)Oc1ccc(SC)c(C)c1 (centres undefined)
[2]
  Potency: inactive
[6]
  Potency: inactive
[3]
  Potency: inactive

## CCCSP(=O)(OCC)SCCC
[9]
  outcome: inactive
[6]
  Potency: inactive
[3]
  Potency: inactive

## CCCCOCN(C(=O)CCl)c1c(CC)cccc1CC
[8]
  Potency: inactive
[2]
  Potency: inactive
[3]
  Potency: 49 µM (active)

## CNC(C)Cc1ccc2c(c1)OCO2 (centres undefined)
[2]
  Potency: inactive
[6]
  Potency: inactive
[7]
  Potency: inactive

## CC1CCC(C(C)C)C(OC(=O)c2ccccc2N)C1 (centres undefined)
[2]
  Potency: 60.8 µM (active)
[9]
  outcome: inactive
[3]
  Potency: 34.2 µM (active)

## N#CCCC(Br)(C#N)CBr (centres undefined)
[9]
  outcome: inactive
[3]
  Potency: 43.6 µM (active)

## O=c1[nH]c2ccccc2n1CCCN1CCC(n2c(=O)[nH]c3cc(Cl)ccc32)CC1
[3]
  Potency: inactive

## [CH3][Hg][Cl]
[2]
  Potency: 13.8 µM (active)
[3]
  Potency: 38.8 µM (active)

## Cc1cc(C)cc(OP(=O)(Oc2cc(C)cc(C)c2)Oc2cc(C)cc(C)c2)c1
[2]
  Potency: inactive
[9]
  outcome: inactive
[6]
  Potency: inactive
[7]
  Potency: inactive

## ClC1=C(Cl)[C@]2(Cl)[C@@H]3[C@@H]4C[C@@H]([C@H]5O[C@@H]45)[C@@H]3[C@@]1(Cl)C2(Cl)Cl
[2]
  Potency: 56.4 µM (active)
[3]
  Potency: 30.6 µM (active)

## COC(=O)N(C(=O)N1CO[C@@]2(C(=O)OC)Cc3cc(Cl)ccc3C2=N1)c1ccc(OC(F)(F)F)cc1
[2]
  Potency: inactive
[7]
  Potency: inactive
[3]
  Potency: inactive

## O=S(=O)(c1ccc(Cl)cc1)c1ccc(Cl)cc1
[5]
  Potency: inactive
[6]
  Potency: inactive

## CC1(C)CC/C(=C/c2ccc(Cl)cc2)C1(O)Cn1cncn1 (centres undefined)
[7]
  Potency: inactive
[3]
  Potency: 54.6 µM (active)

## CC[C@H]1C[C@@H]2C[C@H]3c4[nH]c5ccc(OC)cc5c4CCN(C2)[C@@H]13
[2]
  Potency: inactive
[5]
  Potency: inactive

## C[C@]12CC[C@@H]3c4ccc(OC(=O)N(CCCl)CCCl)cc4CC[C@H]3[C@@H]1CC[C@@H]2O
[8]
  Potency: 21.1 µM (active)
[9]
  outcome: inactive
[3]
  Potency: inactive

## Nc1ccc(Cc2ccc(N)c(Cl)c2)cc1Cl
[5]
  Potency: inactive

## C=CCC1=C(C)C(OC(=O)C2C(C=C(C)C)C2(C)C)CC1=O (centres undefined)
[2]
  Potency: 51.9 µM (active)
[3]
  Potency: 18.4 µM (active)

## Oc1ccc2ccc3cccc4ccc1c2c34
[5]
  Potency: inactive

## CC(C)(C)C(O)/C(=C\c1ccc(Cl)cc1Cl)n1cncn1 (centres undefined)
[9]
  outcome: inactive
[3]
  Potency: 59.3 µM (active)

## COc1cccc(C(=O)CCN[C@@H](C)[C@H](O)c2ccccc2)c1
[8]
  Potency: inactive
[2]
  Potency: inactive
[9]
  outcome: inactive
[5]
  Potency: inactive
[3]
  Potency: 33.5 µM (active)

## Oc1cc(Cl)c(Cl)c(Cl)c1
[9]
  outcome: inactive
[6]
  Potency: inactive
[7]
  Potency: inactive
[3]
  Potency: 36.9 µM (active)
